In PubChem BioAssay AID504329 (Southern Research Specialized Biocontainment Screening …, 2011):
Several values for one entry are separate records, joined by “and”; a condition that tells them apart may be missing. Equal entries are not always repeated. The whole screen tested about 340,000 compounds, of which about 1,000 (0.29%) were called active. No stated cut-off is given here; in the data, inconclusive means inhibition above about 27% without an active follow-up result; inactive means below that. Not all results are given here. Entries with a potency or affinity are not part of this list.

experiment: H1N1 influenza NS1A inhibitors, functional cell based assay (AID 504329); conditions: percent inhibition, at 12.5 µM, stronger effect = higher value

SMILES	inhibition
O=C(NCCc1ccccn1)c1ccc(NS(=O)(=O)c2ccc(F)cc2)cc1	-1.36% (inactive)
COc1cccc(OCC(=O)NNC(=O)c2ccc3ccccc3c2O)c1	3.46% (inactive)
CS(=O)(=O)N1N=C(c2ccco2)CC1c1ccco1 (stereo not drawn)	0.65% (inactive)
CC(NC(=O)CN(c1cccc(C(F)(F)F)c1)S(=O)(=O)c1ccc(Cl)c([N+](=O)[O-])c1)c1ccccc1 (stereo not drawn)	-1.19% (inactive)
N#Cc1ccc(C(=O)Nc2cccc3ccccc23)c(F)c1	4.06% (inactive)
CN1C(N)=NC(=O)/C1=C/c1ccc(OC(F)(F)F)cc1	-2.53% (inactive)
CCOC(=O)c1ccccc1NC(=O)CN(c1ccccc1OCC)S(C)(=O)=O	0.08% (inactive)
Cc1ccc(NC(=O)C2CCN(S(=O)(=O)c3ccc(C(C)(C)C)cc3)CC2)cc1S(=O)(=O)N1CCOCC1	-3.38% (inactive)
CCCN(CCC)S(=O)(=O)c1ccc(NS(C)(=O)=O)cc1	-0.06% (inactive)
COC(=O)c1cccc(NS(=O)(=O)c2cccs2)c1C	1.41% (inactive)
Cc1ccccc1NC1=C/C(=N\S(=O)(=O)c2ccc(C(=O)O)cc2)c2ccccc2C1=O	4.65% (inactive)
Cc1ccc(Cl)cc1NC1=C/C(=N\S(=O)(=O)c2cccs2)c2ccccc2C1=O	17.4% (inactive) and 16.6% (inactive)
COC(=O)c1ccccc1NC(=O)c1cccs1	11.6% (inactive)
COC(=O)c1cc(NS(=O)(=O)c2cccs2)cc(NS(=O)(=O)c2cccs2)c1	-13.7% (inactive)
O=C(O)c1ccc(S(=O)(=O)/N=C2\C=C(Nc3ccccc3F)C(=O)c3ccccc32)cc1	14.7% (inactive)
COc1ccccc1S(=O)(=O)Cc1ccc(C(=O)N2CCN(c3ccc(C)cc3)C(C)C2)o1 (stereo not drawn)	9.7% (inactive)
COC(=O)c1ccc2c(c1O)C(=O)c1ccccc1C2=O	4.41% (inactive)
CC(C)COC(=O)c1ccccc1C(=O)OCC(C)C	2.41% (inactive)
CCN(CC)c1ccc(O)c(C=Nc2ccc(C)c(C)c2)c1	-19.5% (inactive)
COc1ccc2c(O)c(-c3c(C)cc(C)cc3C)c(=O)[nH]c2c1	10.4% (inactive)
COc1ccc(/C=C(/NC(=O)c2ccco2)C(=O)Nc2ccc(C(=O)O)cc2)cc1	-7.59% (inactive)
COC(CNC(=O)c1ccc(N2CCc3ccccc32)c([N+](=O)[O-])c1)OC	10.7% (inactive)
O=C(O)c1ccc(N2CCc3ccccc32)c([N+](=O)[O-])c1	4.7% (inactive)
COCC(COS(N)(=O)=O)C(C)C (stereo not drawn)	9.46% (inactive)
CCc1nc(N2CCN(C(=O)c3ccccc3)CC2)c2c3c(sc2n1)CCCC3	2.27% (inactive)
Cc1c2ccccc2cc[n+]1CCCS(=O)(=O)[O-]	5.16% (inactive)
CCOc1ccc(C(=O)Nc2ncn[nH]2)cc1	-3.3% (inactive)

SMILES	inhibition
CCC(CO)Oc1cc(NCc2ccccc2)c2ncn(C(C)C)c2c1 (stereo not drawn)	3.05% (inactive)
COc1cc(NCc2ccccc2)c2ncn(C(C)C)c2c1	0.83% (inactive)
Cc1ccc2c(c1)c(N=Nc1cccc(C(=O)O)c1)c(O)n2C	-0.45% (inactive)
CC(=O)Nc1nonc1NC(=O)COc1ccccc1	-0.08% (inactive)
CCC(C)[C@H](NC(=O)[C@@H]1Cc2c([nH]c3ccccc23)C2c3ccccc3C(=O)N21)C(=O)NCC1CCCO1 (stereo partly drawn)	0.06% (inactive)
C=CCOC(=O)C1=C(C)Nc2nc3ccccc3n2C1c1ccncc1 (stereo not drawn)	-21.4% (inactive)
Cc1ccc2cc(/C=N/NC(=O)CN3CCCCC3)c(Cl)nc2c1	1.44% (inactive)
O=C(CN1CCCc2ccccc21)N/N=C/c1c(O)ccc2ccccc12	-3.7% (inactive)
Cc1cccc(/C=N/NC(=O)CN2CCCCCCC2)c1	5.95% (inactive)
O=C(CN1CCOCC1)N/N=C/c1c(O)ccc2ccccc12	14.4% (inactive)
COc1cc2oc3ccccc3c2cc1N(CC(=O)N(C)C)S(=O)(=O)c1ccc(C)cc1	1.98% (inactive)
CCCCc1nnc(NC(=O)c2ccc(OCc3c(C)noc3C)cc2)s1	3.77% (inactive)
CCOC(=O)N1CCN(C(=O)c2ccc3c(Cl)c4c(nc3c2)CCCC4)CC1	-2.68% (inactive)
CSCC[C@H](NC(=O)OC(C)(C)C)C(=O)N1CCC(C(=O)N[C@@H](C)C(=O)NC(C)c2ccccc2)CC1 (stereo partly drawn)	4.49% (inactive)
CCc1ccc(CN(C)C(=O)c2ccc3c(=O)n4c(nc3c2)CCC4)cc1	-7.99% (inactive)
COc1cccc2c1C(=O)c1c(O)c3c(c(O)c1C2=O)C[C@](O)(C(C)=O)C[C@H]3O[C@@H]1C[C@@H](N)[C@@H](O)[C@@H](C)O1	24.5% (inactive)
COc1cccc2c1C(=O)c1c(O)c3c(c(O)c1C2=O)C[C@@](O)(C(=O)CO)C[C@@H]3OC1CC(N)C(O)C(C)O1 (stereo partly drawn)	15% (inactive)
COc1cccc2c1C(=O)c1c(O)c3c(c(O)c1C2=O)CC(O)(C(C)=O)CC3OC1CC(N(C)C)C(O)C(C)O1 (stereo not drawn)	19.1% (inactive)
COc1cccc2c1C(=O)c1c(O)c3c(c(O)c1C2=O)CC(O)(C(=O)CO)CC3OC1CC(N(C)C)C(O)C(C)O1 (stereo not drawn)	18.7% (inactive)
CCCCC(=O)OCC(=O)C1(O)Cc2c(O)c3c(c(O)c2C(OC2CC(NC(=O)C(F)(F)F)C(O)C(C)O2)C1)C(=O)c1c(OC)cccc1C3=O (stereo not drawn)	14.4% (inactive)
C/C(=N\NC(=O)c1ccc(Cl)c(Cl)c1)c1cccc(NC(=O)C(C)C)c1	-0.88% (inactive)
COc1cccc2c1C(=O)c1c(O)c3c(c(O)c1C2=O)CC(O)(C(C)=O)CC3OC1CC(O)C(O)C(C)O1 (stereo not drawn)	20.6% (inactive)
COc1cccc2c1C(=O)c1c(O)c3c(c(O)c1C2=O)C[C@@](O)(C(=O)CO)C[C@@H]3O[C@H]1C[C@H](N)[C@H](O)[C@H](C)O1	20.3% (inactive)
COC(=O)CC1=C(C(=O)OC)C(c2ccc3c(c2)OCO3)C(C#N)=C(N)O1 (stereo not drawn)	-5.88% (inactive)
Cc1cc(C)c(NC(=O)c2ccc(CN3CCc4ccccc4C3)cc2)c(C)c1	12.4% (inactive)
COc1ccccc1/C=C/C=C1\Oc2c(ccc(O)c2CN2CCN(CCO)CC2)C1=O	6.54% (inactive)
